Records with an inconclusive call do not appear. Active and inactive are the calls of the source. Unless noted, calls come from the whole dose curve; as a rule, active = well fitted curve in the direction sought with a large enough effect in the repeat runs; inconclusive = weak or mixed curves; inactive = no such curve, though single readings can be large; an effect the other way counts as inactive or inconclusive.
What was measured:
[1] = A CellTox Green Cytotoxicity Assay to monitor cytotoxicity in HepG2 cells - 8 hour (AID 1224890); note: nearly all actives have a fitted effect of over 45% in size
In short: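 Measurements at 0, 8, 16, 24, 32 and 40 h of treatment captured CellTox Green fluorescence in HepG2 cells that had been co-plated with reagent and preincubated 5 h at 37 C/5% CO2.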

[2] = qHTS assay to identify small molecule antagonists of the estrogen receptor alpha (ER-alpha) signaling pathway using the BG1 cell line in the presence of 0.1 nM 17-beta-estradiol - cell viability counter screen (AID 1259241); note: nearly all actives have a fitted effect of over 40% in size
In short: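 The cell line endogenously expresses full-length ER-alpha and carries four EREs driving luciferase. Cells are cultured 5 days hormone-free, treated 22 hr with compounds and 0.1 nM estradiol, then viability is read by fluorescence.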

[3] = qHTS assay to identify small molecule antagonists of the androgen receptor (AR) signaling pathway using the MDA cell line in the presence of 0.5 nM R1881 - cell viability counter screen (AID 1259242); note: nearly all actives have a fitted effect of over 45% in size
In short: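 Concentration-response screen of compounds for toxicity in MDA-kb2 reporter cells: 16 hr at 37C with 0.5 nM R1881, endpoint live-cell protease fluorescence measured in the reporter wells.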

[4] = qHTS assay to identify small molecule HDAC inhibitors (AID 1259364); note: potency is the fitted concentration of half-maximal effect;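 note: wild-type HCT-116 cells with endogenous class I/II HDAC activity; nearly all actives have a fitted effect of over 45% in size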
In short: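 Screening used wild-type human colon HCT-116 cells incubated overnight, dosed with compounds for 2 hours, and assayed with a homogeneous luminogenic HDAC I/II reagent for 30 minutes at room temperature.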

[5] = qHTS assay to identify small molecule HDAC inhibitors - cell viability counter screen (AID 1259365); note: series mostly up to about 92 µM; nearly all actives have a fitted effect of over 50% in size
In short: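 Viability readout: CellTiter-Glo luminescence. Wild-type HCT-116 cells, 2hr compound treatment following overnight attachment at 37 C.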

[6] = qHTS assay to identify small molecule agonists of the sonic hedgehog signaling (Shh) pathway - cell viability counter screen (AID 1259366); note: nearly all actives have a fitted effect of over 50% in size
In short: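 Viability measured fluorometrically (CellTiter-Fluor, 1hr, 37C) in 3T3 Gli1-Luc reporter cells after 23hr compound exposure within a 24hr incubation at 37C/5% CO2.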

[7] = qHTS assay to identify small molecule antagonists of the sonic hedgehog signaling (Shh) pathway - cell viability counter screen (AID 1259367); note: nearly all actives have a fitted effect of over 55% in size
In short: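 CellTiter-Fluor signal in conditioned medium-stimulated 3T3 Gli1-Luc cells, 23 hr compound exposure, 37C.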

[8] = qHTS assay to identify small molecule antagonists of the sonic hedgehog signaling (Shh) pathway (AID 1259369; calls by dose curve; note: nearly all actives have a fitted effect of over 45% in size; note: potency is the fitted concentration of half-maximal effect)
In short: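 NIH/3T3 stable Gli1-Luc clone, 2,000 cells/well, 4hr settle; cpd + conditioned medium 24hr; Luc reagent 30min RT; luminescence.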

[9] = molecular target: Estrogen receptor beta (Homo sapiens) (UniProt Q92731); test: qHTS assay to identify small molecule agonists of the estrogen receptor beta (ER-beta) signaling pathway (AID 1259377; active = well fitted activation curve with a large enough effect in the signal ratio in the repeat runs, not every such curve was filed as active; the % refers to the signal ratio)
In short: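 A UAS-controlled beta-lactamase reporter in ER-beta-UAS-bla HEK293T cells reports receptor activation. Compounds act for 16 hr at 37C in 2% charcoal-stripped serum, and a FRET substrate is read by fluorescence after 2 hours.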

[10] = molecular target: Estrogen receptor beta (Homo sapiens) (UniProt Q92731); test: qHTS assay to identify small molecule antagonists of the estrogen receptor beta (ER-beta) signaling pathway (AID 1259378; active = well fitted inhibition curve with a large enough effect in the signal ratio in the repeat runs, not every such curve was filed as active; the % refers to the signal ratio)
In short: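 Antagonist mode: compounds added to beta-lactamase reporter HEK293T ER-beta-UAS cells stimulated with E2 (1nM final), 16 hr at 37C. LiveBLAzer B/G FRET substrate, 2 hours room temperature, fluorescence read-out.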

[11] = qHTS assay to identify small molecule agonists of the androgen receptor (AR) signaling pathway in the presence of an antagonist - cell viability counter screen (AID 1259379);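 note: MDA-kb2 human breast cancer cells carrying an MMTV luciferase reporter; series mostly up to about 92 µM; nearly all actives have a fitted effect of over 25% in size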
In short: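 MDA-kb2 viability measured by CellTiter-Fluor fluorescence in the same wells as the luciferase signal; nilutamide 3.0uM final; 15-point compound titration; 16 hr at 37C.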

[12] = qHTS assay to identify small molecule agonists of the estrogen receptor beta (ER-beta) signaling pathway - cell viability counter screen (AID 1259380); note: nearly all actives have a fitted effect of over 30% in size; note: potency is the fitted concentration of half-maximal effect
In short: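 Measured: luminescence from CellTiter-Glo after 30 min at room temperature, added to wells already read for the LiveBLAzer FRET reporter (2 hr substrate); ER-beta-UAS-bla HEK293T cells had 16 hr compound treatment at 37C, 5% CO2.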

[13] = qHTS assay to identify small molecule antagonists of the estrogen receptor beta (ER-beta) signaling pathway - cell viability counter screen (AID 1259382);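 note: HEK293T cells carrying ER-beta-UAS-bla reporter stimulated with estradiol; series mostly up to about 92 µM; nearly all actives have a fitted effect of over 55% in size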
In short: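 Readout: luminescence, CellTiter-Glo, same wells as bla assay. System: ER-beta-UAS-bla GripTite HEK293T, 2% charcoal-stripped FBS. Exposure: compounds plus 1nM 17-beta-estradiol, 16 hr, 37C.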

[14] = qHTS assay to identify small molecule agonists or antagonists of the thyroid stimulating hormone receptor (TSHR) signaling pathway - wild type cell line counter screen (AID 1259384; calls by dose curve)
In short: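 Counter screen in untransfected Hek293: compounds (15-point titration, triplicate) plus phosphodiesterase inhibitor Ro20-1724 added after 18 h plating; 30 min RT. Intracellular cAMP via competitive d2/cryptate immunoassay, 1 h incubation.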

[15] = qHTS assay to identify small molecule agonists of the sonic hedgehog signaling (Shh) pathway (AID 1259368; calls by dose curve;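 note: NIH/3T3-derived 3T3Gli1-Luc cells carrying a stable Gli1-driven firefly luciferase reporter; series mostly up to about 92 µM; nearly all actives have a fitted effect of over 15% in size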)
In short: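 Hedgehog pathway agonism scored by increased firefly luciferase luminescence in 3T3Gli1-Luc cells treated 24 hr at 37 C; detection used a 30 min room-temperature reagent incubation.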

[16] = molecular target: Estrogen receptor (Homo sapiens) (UniProt P03372); test: qHTS assay to identify small molecule agonists of the estrogen receptor alpha (ER-alpha) signaling pathway in the presence of an antagonist (AID 1259383; calls by dose curve; note: top concentration of the series differs between compounds; nearly all actives have a fitted effect of over 15% in size)
In short: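 Quantitative HTS confirmation: compounds titrated at 15 concentrations onto estrogen-deprived VM7Luc4E2 cells carrying a four-ERE luciferase construct, with ICI-182,780 present at 10.0nM final. Signal is luminescence after 22hr exposure.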

[17] = qHTS assay to identify small molecule phospholipidosis (PLD) inducers (AID 1259344; active = well fitted curve in the direction sought with a large enough effect; an effect the other way counts as inactive or inconclusive)
In short: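 Accumulated phospholipid, stained red by LipidTOX during 24 h compound treatment of HepG2 cells at 37 C, is quantified from images as pit number and intensity, normalised per cell using Hoechst-stained nuclei.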

Measured: Potency

Sequence of Estrogen receptor (Homo sapiens) (P03372 whole entry, looked up): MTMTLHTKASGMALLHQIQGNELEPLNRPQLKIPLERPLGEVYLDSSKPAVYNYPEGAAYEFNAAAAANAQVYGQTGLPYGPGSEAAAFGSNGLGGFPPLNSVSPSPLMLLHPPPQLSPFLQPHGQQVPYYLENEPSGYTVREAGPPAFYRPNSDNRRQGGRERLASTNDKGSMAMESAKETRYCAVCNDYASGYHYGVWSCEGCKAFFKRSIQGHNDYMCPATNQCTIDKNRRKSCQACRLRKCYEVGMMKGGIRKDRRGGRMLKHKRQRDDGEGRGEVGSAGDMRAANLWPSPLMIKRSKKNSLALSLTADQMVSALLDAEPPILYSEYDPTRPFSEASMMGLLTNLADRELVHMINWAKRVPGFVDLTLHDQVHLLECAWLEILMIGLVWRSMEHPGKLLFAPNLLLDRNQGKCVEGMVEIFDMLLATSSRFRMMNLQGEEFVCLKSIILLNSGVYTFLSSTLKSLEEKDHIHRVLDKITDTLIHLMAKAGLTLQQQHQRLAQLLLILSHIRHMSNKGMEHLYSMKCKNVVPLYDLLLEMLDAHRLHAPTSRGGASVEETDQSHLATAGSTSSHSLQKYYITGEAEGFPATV
Sequence of Estrogen receptor beta (Homo sapiens) (Q92731 whole entry, looked up): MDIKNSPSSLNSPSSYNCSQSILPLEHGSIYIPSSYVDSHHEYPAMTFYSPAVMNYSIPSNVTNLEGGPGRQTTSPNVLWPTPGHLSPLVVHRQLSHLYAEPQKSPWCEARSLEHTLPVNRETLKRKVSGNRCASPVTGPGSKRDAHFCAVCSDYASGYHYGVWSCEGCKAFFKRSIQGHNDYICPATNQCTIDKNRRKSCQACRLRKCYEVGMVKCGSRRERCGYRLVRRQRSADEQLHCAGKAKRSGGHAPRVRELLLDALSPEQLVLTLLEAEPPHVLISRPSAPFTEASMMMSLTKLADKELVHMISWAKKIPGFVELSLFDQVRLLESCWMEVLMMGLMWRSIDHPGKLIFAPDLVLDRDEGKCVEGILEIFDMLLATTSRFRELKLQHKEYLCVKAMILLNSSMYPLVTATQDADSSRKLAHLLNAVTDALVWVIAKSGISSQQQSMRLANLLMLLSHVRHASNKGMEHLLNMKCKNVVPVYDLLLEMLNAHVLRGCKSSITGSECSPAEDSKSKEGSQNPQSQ

CCCCNCCCC
not listed: [15] | [16] | [17]
inactive: all other assays above

CCCCCCC
not listed: [9] | [10] | [17]
inactive: all other assays above

Clc1cccc(-c2cc(Cl)cc(Cl)c2)c1
not listed: [9] | [10] | [12] | [17]
inactive: all other assays above

CCOc1ccc2nc(N)sc2c1
active: [4] 24.1 µM
not listed: [9] | [10] | [12] | [17]
inactive: all other assays above

COc1cc(Cl)ccc1Cl
not listed: [16] | [17]
inactive: all other assays above

CC(C)O
active: [8] 29.3 µM
not listed: [5] | [6] | [7]
inactive: all other assays above

CN(CC1(C)CCCO1)S(=O)(=O)c1ccc(Cl)c(S(N)(=O)=O)c1 (stereo not drawn)
not listed: [10] | [16] | [17]
inactive: all other assays above

COc1cc(C)ccc1C(C)C
not listed: [7] | [17]
inactive: all other assays above

C=C(C)C(=O)OCCOP(=O)(O)O
not listed: [9] | [17]
inactive: all other assays above

CC(C)C[C@H](NC(=O)OCC1c2ccccc2-c2ccccc21)C(=O)O
active: [12] 61.1 µM
not listed: [9] | [10] | [13] | [15] | [16] | [17]
inactive: all other assays above

C/C(=N\O)[C@@H](C)NCC(C)(C)CN[C@H](C)/C(C)=N/O
not listed: [9] | [10] | [16] | [17]
inactive: all other assays above

C=CCCCCCCCCO
not listed: [10] | [17]
inactive: all other assays above

O=Cc1ccc(F)c(Br)c1
not listed: [9] | [10] | [12] | [17]
inactive: all other assays above

C1CCOC1
not listed: [9] | [10] | [15] | [16] | [17]
inactive: all other assays above

FC(F)(F)c1ccccc1
not listed: [12] | [17]
inactive: all other assays above

CCC1(C)NC(=O)NC1=O (stereo not drawn)
not listed: [16] | [17]
inactive: all other assays above

CN1[C@@H]2CC[C@H]1CC(OC(=O)c1c[nH]c3ccccc13)C2 (stereo partly drawn)
not listed: [5] | [8] | [9] | [16]
inactive: all other assays above

O=CCCc1ccccc1
not listed: [14] | [16] | [17]
inactive: all other assays above

From PubChem BioAssay (Tox21)
